High-throughput results as filed in PubChem.
This is a sample that favours compounds with a hit; in the whole collection about 31% have one here.
PLAP act = activators of human placental alkaline phosphatase; purified PLAP enzyme, luminescent substrate read-out; stronger effect = higher value; 96,000 tested, 1.2% active; activation fold at 20 µM; P05187; AID 696; in the data active = activation fold above about 2
CYP2C19 act = activators of human cytochrome P450 2C19 | recombinant CYP2C19, luciferin-H EGE luminescence; stronger effect = higher value; 0 = fully inhibited enzyme, 1 = untreated enzyme | activation factor at 5 µM | 96,000 tested, under 10 active;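 active = activation factor of at least 2 at 5 µM in the primary screen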;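 note: 0 = wells with 2.5 mM tranylcypromine and 1 = vehicle-only wells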
CYP2C9 act = CYP2C9 (human) activation | P11712 | recombinant CYP2C9, luciferin-H conversion, luminescence; stronger effect = higher value; factor 1 = untreated enzyme, 0 = blocked | activation factor at 5 µM | 96,000 tested, 1.4% active | AID 1024;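 active = activation factor of 2 or more for CYP2C9 at a 5 µM dose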;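 note: 0 = sulfaphenazole-blocked wells and 1 = vehicle-only wells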
Target sequence (P11712 whole entry, looked up): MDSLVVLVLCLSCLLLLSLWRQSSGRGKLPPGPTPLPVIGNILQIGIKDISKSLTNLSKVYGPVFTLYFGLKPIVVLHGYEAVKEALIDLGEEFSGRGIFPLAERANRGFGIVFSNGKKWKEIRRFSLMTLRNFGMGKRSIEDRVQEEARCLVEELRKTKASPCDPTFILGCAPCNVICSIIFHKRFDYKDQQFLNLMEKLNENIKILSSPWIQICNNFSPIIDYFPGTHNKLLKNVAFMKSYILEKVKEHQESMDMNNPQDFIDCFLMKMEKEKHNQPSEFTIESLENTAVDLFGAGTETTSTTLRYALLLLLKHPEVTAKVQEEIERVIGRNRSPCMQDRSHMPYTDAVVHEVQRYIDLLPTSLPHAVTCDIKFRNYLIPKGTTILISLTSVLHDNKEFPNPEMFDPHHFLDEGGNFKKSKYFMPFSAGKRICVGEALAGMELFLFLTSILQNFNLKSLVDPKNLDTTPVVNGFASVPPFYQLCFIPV
CYP2C19 inhib = blocks human cytochrome P450 2C19; AID 778; inhibition, % at 5 µM; 96,000 tested, 21% active; CYP2C19 Supersomes, luciferin-H EGE luminescence, 30 min; P33261;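 active = CYP2C19 inhibition above a set limit at 5 µM in the primary screen, cut at about 50% in these data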;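 note: plate controls were negative control wells for no effect and 2.5 mM tranylcypromine positive control for full effect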
CYP2C9 inh = inhibitors of human CYP2C9. 96,000 tested, 20% active. inhibition, % at 5 µM. CYP2C9 Supersomes, luciferin-H conversion, luminescence;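 active = blocking of liver enzyme CYP2C9 beyond about 50% at 5 µM, limit read from the data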
* = called active by the depositor; . = not tested or not shown.

SMILES	PLAP act	CYP2C19 act	CYP2C9 act	CYP2C19 inhib	CYP2C9 inh
COc1ccccc1-c1cc(C(=O)NC(C)C)no1	1	0.8	4*	16	-300
Cc1ccc(S(=O)(=O)NCc2ccc(C(=O)NCCCN3CCN(C)CC3)cc2)cc1	1.1	1	1	-2	4
CC(C)(C)OC(=O)NCCc1nnc(SCC(=O)c2ccc(Cl)cc2)o1	1	0.2	0.3	77*	70*
CC(C)Sc1nc(N2CCOCC2)c2c(c1C#N)CC(C)(C)SC2	0.9	0.3	0.1	70*	95*
O=C(CN1C(=O)C2CC=CCC2C1=O)Nc1nnc(SCc2ccc(F)cc2)s1 (stereo not drawn)	1.3	1	1.2	-2	-16
c1ccc(OCc2nn3c(C4CCCCC4)nnc3s2)cc1	0.9	0.9	0.5	14	51*
Cc1cc(C(=O)Nc2ccccc2)c(C)o1	0.8	0.4	0.8	61*	20
COc1ccc(N2C(=O)[C@@H]3[C@H](C2=O)[C@H]2c4ccccc4C=CN2[C@@H]3C(=O)Nc2ccccc2)cc1	1.4	0.8	0.4	15	62*
COC(=O)c1sccc1NC(=O)CN1CCN(c2ccc(F)cc2)CC1	1.7	0.6	0.5	39	54*
O=C(COc1ccc(S(=O)(=O)NC2CCCCC2)cc1Cl)N1CCN(c2ccccc2)CC1	1.5	0.3	0	68*	100*
CCOc1cc(CNCCc2ccc(S(N)(=O)=O)cc2)cc(Cl)c1OCc1ccccc1	1.5	0.8	0.8	23	22
Cc1cc(NC(=O)c2noc3c2CCCC3)n(-c2ccccc2)n1	1.1	0.9	0.8	10	17
Cc1cc(Cl)ccc1Oc1ncc(CN2CCN(c3ccccc3)CC2)s1	1.3	1	0.9	3	6
Cc1cc(CN2CCN(CCC#N)CC2)c(O)c(C2(C)CCCCC2)c1	1.2	0.9	0.8	14	20
COc1cc2c(cc1OC)CN(C(=O)Cc1ccc(OC)c(S(=O)(=O)N3CCOCC3)c1)CC2	1.3	1.1	0.9	-6	6
Cc1ccc(/C=C/C(=O)c2c(C)cc(C)[nH]c2=O)cc1	0.9	0.1	1.4	89*	-44
CC(C)P(=O)(Cc1cccc(C#N)c1)C(C)C	1	0.9	1	11	3
Cc1oc(-c2ccccc2F)nc1CS(=O)CC(=O)NCc1ccc2c(c1)OCO2 (stereo not drawn)	1.3	0.4	0.5	62*	53*
CN(C)C(CNC(=O)NC1CCCCC1)c1cccnc1 (stereo not drawn)	0.9	1	1	-1	-3
CCCc1nnc(NC(=O)CCCN2C(=O)c3ccccc3C2=O)s1	0.9	0.9	0.7	6	30
CCOc1ccccc1N(CC(=O)NCC1CCCO1)C(=O)CCC(=O)Nc1ccccn1 (stereo not drawn)	1.2	0.7	0.8	34	21
CC(CCc1ccccc1)NC(=O)CN1CCN(Cc2ccccc2)C1=O (stereo not drawn)	1	0.9	0.8	8	23
COc1ccc(CN2CCN(c3ccccn3)CC2)cc1OCc1ccccc1	1.6	0.5	0.6	47	38
COc1ccc(CCNC(=S)Nc2cccc(C)c2)cc1	0.6	0.4	0.7	65*	33
O=C(Nc1ccc(S(=O)(=O)NCc2ccccc2)cc1)Nc1ccc2c(c1)OCO2	0.8	0.8	0.5	19	49
SMILES	PLAP act	CYP2C19 act	CYP2C9 act	CYP2C19 inhib	CYP2C9 inh
COc1ccccc1NC(=O)N1CCc2[nH]c3ccc(Cl)cc3c2C1	1	0.7	1.6	30	-60
Cc1nn(Cc2ccc(Cl)cc2)c2sc(C(=O)OCC(N)=O)cc12	0.8	0.9	0.2	13	76*
C=CCn1c(=O)c2ccccc2n2c(SCc3nc(N)nc(Nc4ccccc4C)n3)nnc12	1.4	0.8	0.7	20	32
COc1ccc(NC(=O)C2CCC(=O)N2S(=O)(=O)c2ccc(C)cc2)c(OC)c1 (stereo not drawn)	1	0.9	1.7	13	-67
c1ccc(Oc2cccc(CN3CCOCC3)c2)cc1	1.2	0.2	0.8	77*	16
Cc1ccc(-n2c(C)cc(C)c(C#N)c2=O)cc1Cl	1	0.9	0.9	12	8
Cc1cccc(NC(=O)Cn2c(=O)n(Cc3ccco3)c(=N)c3c4c(sc32)COC(C)(C)C4)c1	1.5	0.4	0.4	59*	61*
CC[n+]1c(/C=C/C=C/N(C(C)=O)c2ccccc2)sc2ccccc21	0.5	.	.	.	.
CN(C)C(=O)c1cn(N(C)c2ncc(C(F)(F)F)cc2Cl)c(=O)c2ccccc12	1.4	0.5	0.2	53*	80*
CCOC(=O)C(=Cc1ccc(OCc2ccc([N+](=O)[O-])cc2)c(OC)c1)C(=O)OCC	1	1	0.5	-2	53*
c1ccc(CCNc2ncnc3scc(C4COc5ccccc5O4)c23)cc1 (stereo not drawn)	1.6	0.4	0.3	57*	73*
CCc1c(C)nc2cc(-c3cc(OC)cc(OC)c3)nn2c1N1CCCC1	1.4	0.7	0.7	26	33
O=C(CN1CCN(CC(=O)Nc2ccccc2Cl)CC1)Nc1ccc2c(c1)OCCO2	1.3	0.1	0.5	91*	51*
CCOC(=O)CCNC(C)C1COc2ccccc2O1 (stereo not drawn)	0.9	0.9	1	8	0
CCOc1ccc(NS(=O)(=O)c2ccc(OCC)c3ncccc23)cc1	1.3	0.8	0.3	25	68*
COc1ccc(S(=O)(=O)N2CCN(Cc3ccc4c(c3)OCO4)CC2)c2ccccc12	1.2	0.1	0.3	89*	74*
CCCc1cc(C(=O)Nc2nccs2)cs1	0.8	0.6	0.5	40	52*
COC(=O)c1cc(NC(=O)C2COc3ccccc3O2)ccc1Cl (stereo not drawn)	0.7	0.1	0.3	95*	72*
Cc1cccc(-n2nc([N+](=O)[O-])c(=NCc3cccnc3)n2O)c1	0.9	0.4	0.7	60*	34
O=C(Nc1ccccc1C(=O)NCc1ccco1)c1ccco1	1	0.6	0.3	36	71*
COCC(=O)N/N=C/c1ccc(Sc2nc3ccccc3s2)o1	1.3	0.9	1.2	11	-20
O=C(Nc1cccc(-c2csc(-c3ccccc3)n2)c1)c1cccs1	0.7	0.5	0.1	51*	91*
Cc1nc2ccccc2n1C1CC(=O)N(N(C)C)C1=O (stereo not drawn)	0.8	1	0.9	-2	9
O=c1nc(N2CCOCC2)ccn1Cc1ccc(Br)cc1	0.9	1	1.2	-1	-23
Cc1ccc(CS/C(Nc2ccccc2C)=C(\C#N)C(=O)NCc2ccco2)c(C)c1	1.3	0.5	0.6	51*	42
